Source: PubChem
Shown are actives, neighbours in structure and some others; about 5.3% of the full set was active somewhere.
Vaccinia mCherry = vaccinia inhibition (mCherry reporter); Vaccinia virus mCherry reporter infection, fluorescence; Potency, µM (series often up to 36.5 µM), actives largely listed as inhibitors; hit rate 0.63% among 310,000; calls by dose curve; tested in A549 cells; also: nearly all actives have a fitted effect of over 35% in size
Marburg entry inh = Marburg virus entry inhibition; Marburg virus pseudotyped entry inhibition, cell reporter; Potency, µM (top dose mostly 37.8 µM), most hits filed as inhibitors; hit rate 1.8% among 300,000; AID 540276; calls by dose curve; tested in HEK293 cells
HCV inhibitor = inhibitors of hepatitis C virus infection; hit rate 3.4% among 340,000; Potency, µM (doses to about 41.8 µM), hits mostly inhibitors; Huh7.5.1 HCVcc-Cre infection, luciferase reporter, 44 h; active = well fitted inhibition curve with a large enough effect; inconclusive = small, poorly fitted or top-dose-only effect, or another doubt; inactive = no such curve, though single readings can be large or run the other way
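Infectious HCV cell culture screen: compound-treated cells (1,000/well, pre-plated 4 h) are infected with HCVcc-Cre at roughly 0.5 moi and grown 44 h. Infection is quantified by luciferase signal after 15 min substrate incubation at room temperature.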
Lassa entry inh = blocks Lassa virus binding to or entry into cells; Lassa virus pseudotype entry inhibition, cell reporter; Potency, µM (highest dose often 37.9 µM), usual class: inhibitors; hit rate 1.2% among 300,000; AID 540256; calls by dose curve; tested in HEK293 cells; also: nearly all actives have a fitted effect of over 50% in size
FMDV inh = blocks foot and mouth disease virus | Potency, µM (highest dose often 57.9 µM), most hits filed as inhibitors | FMDV antiviral cell-based qHTS | AID 1159524 | hit rate 1.2% among 410,000; calls by dose curve; tested in HEK293T cells; also: read-out not given here; nearly all actives have a fitted effect of over 45% in size
VACV Venus inh = inhibitors of vaccinia virus (Venus reporter); hit rate 0.46% among 330,000; Vaccinia virus Venus reporter expression, fluorescence; Potency, µM (doses to about 36.5 µM), usual class: inhibitors; AID 720580; calls by dose curve; tested in A549 cells; also: nearly all actives have a fitted effect of over 30% in size
Numbers stand for hits; - = inactive; ? = inconclusive; . = not tested or not shown; ! = repeats disagree; [ ] = dose if it differs, or a comment.

SMILES	Vaccinia mCherry	Marburg entry inh	HCV inhibitor	Lassa entry inh	FMDV inh	VACV Venus inh
O=C(CSc1ccc(-c2ccccn2)nn1)Nc1ccc(F)c(F)c1	?	-	10µM	?	-	?
COc1ccc(Nc2nc(-c3sc(C)nc3C)cs2)cc1	.	.	8.9µM	.	?	.
Cc1ccc(F)cc1-c1cc(C(=O)NCc2cc(C(F)(F)F)cc(C(F)(F)F)c2)[nH]n1	-	.	.	.	-	-
COc1ccc(CCn2c(C)cc(C(=O)CSc3nc(N)cc(=O)[nH]3)c2C)cc1	-	?	11µM	?	18µM	?
Cc1ccc2nc(CSc3nnc4ccccn34)cc(=O)n2c1	-	-	-	-	-	-
CCCNC(=O)C(Cc1ccc(OC)cc1)NC(=O)c1ccc(C#N)cc1 (centres undefined)	-	.	3.16µM	.	-	-
CCOc1ccccc1C1NC(c2ccc3c(c2)OCO3)=CC(c2ccccc2O)N1 (centres undefined)	-	.	.	.	.	-
COc1ccccc1CNS(=O)(=O)c1cc(C(=O)NCC2CCCO2)c(Cl)cc1Cl (centres undefined)	-	-	-	-	-	-
Cc1cc(C)n2nc(SCc3cccc(S(=O)(=O)N(C)C)c3)nc2n1	-	-	?	-	?	-
CCCc1nc2nc(C)c(NS(=O)(=O)c3ccc(C)c(C)c3)c(=O)n2[nH]1	-	-	.	-	-	-
CCOC(=O)N1CCc2c(sc3c2c(=O)n(CCc2ccccc2)c(=O)n3CC(=O)Nc2ccc(C)cc2)C1	-	-	.	-	-	-
Cc1nn(-c2ccccc2)c(OC(=O)c2ccc(F)cc2)c1S(=O)(=O)c1ccccc1	-	-	.	?	-	-
CCOC(=O)Cc1csc(NC(=O)c2ccc(S(=O)(=O)N3CCOCC3)cc2)n1	-	?	?	-	-	-
O=C(CCl)N1c2ccccc2OCC1c1ccccc1 (centres undefined)	-	-	-	-	17.8µM	-
Cc1ccc2nc(NC(=O)C3CCN(S(=O)(=O)c4cccc5nsnc45)CC3)sc2c1	-	?	?	?	?	-
COC(=O)c1c(NC(=O)c2ccco2)sc2c1CCC2	.	-	?	-	-	-
COc1ccc(N2CCc3c(C)nc4c(OC)cc(OC)cc4c32)cc1	?	?	12.6µM	?	?	?
CSc1ccc(C(=O)C2CCCN(Cc3cccn3-c3cccnc3)C2)cc1 (centres undefined)	-	?	14µM	?	?	-
CCCN1C(=O)c2cc(C(=O)Nc3ccccc3OC)ccc2C1Nc1ccccc1OC (centres undefined)	-	?	11.2µM	?	?	-
CCCCN(C)CCCNC(=O)Cn1ncc2c3ccccc3n(Cc3cc(C)ccc3C)c2c1=O	-	?	.	?	-	-
CCOC(=O)[C@@]12C[C@@H]1/C(=N/O)c1ccccc1O2	.	-	.	.	-	.
CC(=O)c1ccc(-c2ccc(C(=O)N(C)Cc3nc4ccccc4c(=O)[nH]3)o2)cc1	.	.	7.1µM	.	22µM	.
COc1ccc(-c2sc3cc4c(cc3c2-c2ccc(OCCN3CCOCC3)cc2)OCO4)cc1	-	.	-	.	-	-
COc1ccccc1CCc1nc2ccccc2n1C1CCN(C(=O)c2cn3ccsc3n2)CC1	-	.	.	.	-	-
Cc1ccc(N2C(=O)NC(=O)/C(=C\C=C\c3ccco3)C2=O)cc1	.	.	?	.	20µM	.
SMILES	Vaccinia mCherry	Marburg entry inh	HCV inhibitor	Lassa entry inh	FMDV inh	VACV Venus inh
CCN1/C(=C/C=C/C=C/c2sc3ccccc3[n+]2CC)Sc2ccccc21	-	4.6µM	-[8.37 µM]	1.8µM	.	-
O=S(=O)(c1c(Cl)cc(Br)cc1Cl)N1CCN(C(=S)NC2CC2)CC1	-	?	25µM	?	-	-
Cc1ccc(-c2c(C)nn3c(N4CCOCC4)cc(C)nc23)cc1	.	.	-	.	-	.
CN(C)c1ccc(C2C=C(c3ccc(Cl)cc3OC(F)F)Nc3ncnn32)cc1 (centres undefined)	.	?	10µM	14.1µM	-	?
COc1ccccc1C1CCN(Cc2ccc3ccccc3c2)CC1	-	7.08µM	-	-	?	-
Cc1ccc(CNC(=O)c2cc3cc(C)ccc3n2C)cc1	-	?	.	?	-	-
CC(C)(C)c1ccc(C(=O)C[n+]2ccccc2Cl)cc1	-	.	.	.	.	-
COc1ccc(NC(=O)Nc2ccc(F)cc2F)c(C)c1	.	?	-	-	-	.
COC(=O)[C@@]1(Cc2ccccc2)[C@@H]2C(=CC(=O)[C@H]2CC(=O)C(=O)N(C)C)CN1C(=O)c1ccccc1	?	21µM	?	?	14µM	?
CC(C)Oc1cccc(C(=O)C2CCCN(Cc3cccn3-c3cccnc3)C2)c1 (centres undefined)	.	.	11µM	.	-	.
COc1cc2c(=O)n(Cc3ccccc3Cl)c(=O)n(CC(=O)Nc3ccc(C)c(C)c3)c2cc1OC	-	-	.	-	-	-
O=C(c1ccc(S(=O)(=O)NCC2CCCO2)cc1)N1CCN(c2ccccc2F)CC1 (centres undefined)	.	.	-	.	-	.
C=CC[C@@H]1C=C[C@H](ON=C(C)CCN2CCCCc3nc(C)c(C)cc32)[C@H](CO)O1	.	-	.	.	.	.
CCOC(=O)C1CCN(c2nc3c(S(=O)(=O)c4ccccc4)nnn3c3ccsc23)CC1	-	.	.	?	-	-
Cc1cccc2c(C(O)c3c[nH]c4c(C)cccc34)c[nH]c12	-	.	.	.	.	-
O=C(NCc1ccccc1Cl)c1ccc(CSCc2cccc(F)c2)o1	-	.	.	?	-	-
Clc1ccc(C(c2ccc(Cl)cc2)C(Cl)(Cl)Cl)cc1	-	.	.	.	3.5µM	-
O=C(Nc1cccc(-c2nc3ccccc3o2)c1)C(F)(F)F	?	.	.	-	32µM	-
Cc1ccc(C(=O)c2cnc3cc4c(cc3c2S(=O)(=O)c2ccccc2)OCCO4)cc1	?	7.08µM	-	-	-	?
Cc1cc(C)cc(S(=O)(=O)c2cnc3ccccc3n2)c1	-	-	-	-	?	-
O=C1CC(c2ccccc2)=C(c2ccccc2)C1c1ccccc1 (centres undefined)	-	-	-	-	-	-
CCOC(=O)c1sc(N(Cc2ccccc2)C(=O)COC(=O)c2ccc(O)cc2)nc1C	-	?	?	2.06µM	-	?
CCOC(=O)Cn1cc(/C=C/[N+](=O)[O-])c2ccccc21	.	.	?	.	28µM	.
Cc1cccc(NC(=O)c2c(NC(=O)c3ccccc3)sc3c2CCCC3)c1	-	.	.	-	-	-
CCn1ncc(CN2CCCC(C(=O)c3cccc(OC(C)C)c3)C2)c1C (centres undefined)	.	.	?	.	-	.
CCOC(=O)c1cccc(Nc2ncnc3ccccc23)c1	.	?	?	-	40µM	?
CCn1c2c(c(=O)n3ncc(C(=O)N4CCN(c5ccc(Cl)cc5)CC4)c13)CN(Cc1ccc(OC)cc1)CC2	?	.	.	?	?	-
O=[N+]([O-])c1ccc(-c2cnc(SC(c3ccccc3)c3ccccc3)[nH]2)cc1	?	?	?	3.5µM	?	?
Cc1cccc(C(=O)n2nc(-c3ccco3)nc2NCc2ccccc2)c1	-	?	.	?	-	-
COc1cc(CNCCc2ccccc2)cc(Br)c1OCC(=O)Nc1ccccc1C	.	20.6µM	?	-	-	.
